Screens deposited in PubChem by several laboratories.
GAA850 FXN act: FXN promoter activators, primary screen, cell-based, luciferase luminescence, HEK293 lucGAA850 | activation, % at 6 µM | HEK293 lucGAA850 FXN promoter luciferase reporter, 24 h; percent of 10 µM SAHA response | AID 540364, 2011 | actives 0.56% (n = 360,000);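 active = activation above the average of all compounds screened plus 3 SD, cutoff fixed separately per campaign, cut at about 7.5% in these data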;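 also: 0% = DMSO wells and 100% = 10 µM SAHA wells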
MITF act: activators of MITF-driven TRPM1 promoter reporter, primary screen, cell-based, SK-MEL-5, luciferase, single point; SK-MEL-5 TRPM1-promoter luciferase, 24 h; % of positive control, neutral wells = 0; activation, % at 12.5 µM; actives 0.75% (n = 300,000);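 active = mean activation of at least 80% with every replicate also reaching 80%; inconclusive = mean reaches 80% but some replicate falls short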;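 also: 0% = neutral control wells and 100% = parthenolide positive control wells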
Wnt bcat act: Wnt/beta-catenin pathway activators, primary screen, cell-based, plate reader, single point. Wnt/beta-catenin reporter cell assay, activator. activation, % at 9.35 µM. actives 1.2% (n = 300,000). AID 743398, 2014; in the data active = activation above about 30%, passing the limit was not always enough; inconclusive = no clear call, values can overlap the other calls;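 also: 0% = neutral control wells and 100% = positive control wells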
esBAF inh: Bmi1 luciferase reporter increase in mESCs, primary screen, esBAF inhibitor project, mouse ES cells, Bmi1 luciferase knock-in, single point | AID 602393, 2012 | reporter increase, % at 12.5 µM | actives 2% (n = 350,000) | 24 h; 100% = twice the neutral-well signal; in the data active = activation above about 40%; inconclusive = no clear call, values can overlap the other calls;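 also: 0% = median of the plate's neutral control wells and 100% = double that signal; a rise in the Bmi1 reporter signal indicates esBAF inhibition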
* marks the source's active call; other numbers are inactive results; ! = not confirmed by another sample. An excerpt weighted towards active compounds, which were near 2.8% of everything screened.

CCOc1ccccc1NC(=O)CN1C(=O)CSC(C)C1=O (centres undefined) was read as GAA850 FXN act -1, MITF act -6 and Wnt bcat act -1.
S=C(Nc1ccc(Br)cc1)NC1CCCCC1 was read as GAA850 FXN act 1, MITF act 30, Wnt bcat act 7 and esBAF inh 43*.
`O=C(O)c1ccc(N=Nc2c(O)[nH]c3cc(Cl)ccc23)cc1` gave GAA850 FXN act 9.8*, MITF act 64 and Wnt bcat act 53*.
Cc1sc(NC(=O)c2ccc(Cl)s2)c(C(N)=O)c1C was read as GAA850 FXN act 4, MITF act 31, Wnt bcat act 42* and esBAF inh 30.
Screening CCCOc1ccc(OCCSc2nnc(N)s2)cc1 returned GAA850 FXN act 2, MITF act 60 and esBAF inh 53*.
O=C(Cn1ccc([N+](=O)[O-])n1)N1CCCc2ccccc21 was read as GAA850 FXN act 0, MITF act 14, Wnt bcat act 32* and esBAF inh 9.
Screening O=C(Nc1ccc(Cl)cc1)Nc1ccc2c(c1)OCO2 returned GAA850 FXN act 4, MITF act 63, Wnt bcat act 38* and esBAF inh 60*.
Screening Cc1noc(C)c1NC(=O)N(C)C[C@H]1Oc2c(NC(=O)Nc3ccc4c(c3)OCO4)cccc2C(=O)N([C@H](C)CO)C[C@H]1C returned esBAF inh 3.
`CCN(CC)c1nc(C)nc2c1cnn2CCc1ccccc1` gave GAA850 FXN act 6, MITF act 89* and esBAF inh 80*.
`CC(=O)Nc1ccc2c(c1)C(=O)N(C)[C@H]1CC[C@H](CC(=O)Nc3cn(C)nc3C)O[C@H]1CO2` gave esBAF inh -2.
Screening O=C(COc1ccc(Br)cc1Cl)NC1CCCCC1 returned GAA850 FXN act 4, MITF act 88* and Wnt bcat act 23.
C[C@H](CO)N1C[C@H](C)[C@@H](CN(C)C(=O)Cc2ccccc2)OCCCC[C@H](C)Oc2ccc(NC(=O)Nc3ccc(F)cc3)cc2C1=O was read as esBAF inh -4.
For O=C(/C=C/c1ccc([N+](=O)[O-])cc1)Nc1cccnc1 the results were GAA850 FXN act 4, MITF act 8, Wnt bcat act 38* and esBAF inh 23.
For CCc1sc(NC(=O)CN2CCOCC2)nc1-c1ccccc1 the results were GAA850 FXN act 0, MITF act 4, Wnt bcat act 0 and esBAF inh -8.
`Cc1noc(C)c1NC(=O)N(C)C[C@H]1Oc2ncc(C#CC(C)C)cc2C(=O)N([C@@H](C)CO)C[C@@H]1C` gave esBAF inh 6.
For Cc1cc(OCc2cc(C(=O)N(C)CCc3cnn(C)c3)no2)cc(C)c1Cl the results were GAA850 FXN act 5, MITF act 57, Wnt bcat act 0 and esBAF inh 74*.
C/C(N)=C(/C#N)C(=O)CSc1nnc(-c2ccc(OC(F)F)cc2)o1 was read as GAA850 FXN act 7, MITF act 73, Wnt bcat act 16 and esBAF inh 65*!.
`CCCNC(=O)N1C[C@H](C)[C@H](OC)CN(C)C(=O)c2cc(NC(=O)CCC)ccc2OC[C@@H]1C` gave esBAF inh -14.
Screening Nc1c(-c2ccc(Cl)cc2)nnn1-c1ccccc1 returned GAA850 FXN act 3, Wnt bcat act 67* and esBAF inh 79*.
For Cc1ccsc1/C=N/NC(=O)Nc1ccccc1 the results were GAA850 FXN act 3, MITF act 107* and Wnt bcat act 16.
Screening COc1cccc(NC(=O)Nc2ccc(Br)cn2)c1 returned GAA850 FXN act 4, MITF act 106*, Wnt bcat act -4 and esBAF inh 47*.
Nc1nnc(SCC(=O)c2ccc3ccccc3c2)s1 was read as esBAF inh 52*.
CNc1nc(-c2ccc([N+](=O)[O-])cc2)cs1 was read as GAA850 FXN act 2, MITF act 90*, Wnt bcat act 19 and esBAF inh 45*.
c1ccc2nc(-c3ccc(N4CCOCC4)cc3)ccc2c1 was read as GAA850 FXN act -4 and esBAF inh -73.
Screening CCOC(=O)c1ccc(Nc2ccc(C(C)=O)cc2)cc1 returned Wnt bcat act 13 and esBAF inh 76*.
`NC(=O)C1CCN(C(=O)COc2ccc3ccccc3c2Br)CC1` gave GAA850 FXN act -1, MITF act -2 and Wnt bcat act 1.
`COCC(=O)N1C[C@@H](C)[C@H](OC)CN(C)C(=O)c2ccc(NC(=O)Nc3cccc(F)c3)cc2OC[C@@H]1C` gave esBAF inh -2.
`CCCN1C[C@@H](C)[C@H](OC)CN(C)C(=O)c2cc(NS(=O)(=O)CC)ccc2OC[C@@H]1C` gave esBAF inh 1.
`Cc1noc(C)c1NC(=O)N(C)C[C@@H]1Oc2ccc(NC(=O)Cn3cnnn3)cc2CC(=O)N([C@H](C)CO)C[C@H]1C` gave esBAF inh 5.
Cc1cc(NC(=O)c2ccccc2)no1 was read as GAA850 FXN act 4, MITF act 56, Wnt bcat act 6 and esBAF inh 19.
`O=C(Nc1ccc(NC(=O)c2cccs2)cc1)c1ccco1` gave GAA850 FXN act 5, MITF act 98* and esBAF inh 48*.
`C[C@@H]1CN([C@H](C)CO)C(=O)c2cc(NC(=O)CCC(F)(F)F)ccc2O[C@@H](C)CCCCO[C@H]1CN(C)C(=O)c1ccccc1` gave esBAF inh -1.
For Cc1cc(C(=O)CN2C(=O)NC(CC(C)C)C2=O)c(C)n1-c1ccccc1F (centres undefined) the results were GAA850 FXN act 1, MITF act -2 and Wnt bcat act -1.
Screening CC[C@@]1(C(=O)OC)N[C@H](CN(C)C(C)=O)[C@@H]2C(=O)N(Cc3ccccc3)C(=O)[C@@H]21 returned GAA850 FXN act 1, MITF act -4, Wnt bcat act -1 and esBAF inh 2.
`COc1ccc(C(=S)NC2CCCCC2)cc1` gave GAA850 FXN act 4, MITF act 39 and esBAF inh 50*.
For CCCNC(=O)C[C@H]1CC[C@@H]2[C@H](COc3ccc(NC(=O)Nc4cccc(C)c4)cc3C(=O)N2C)O1 the results were esBAF inh -1.
CN1[C@@H]2c3ccc(-c4ccncc4)c(=O)n3C[C@H]1[C@H](CO)[C@H]2C(=O)Nc1nccs1 was read as esBAF inh 6.
CCCn1c(C)cc(C(=O)CN2C(=O)c3ccccc3C2=O)c1C was read as GAA850 FXN act 7, MITF act 8 and Wnt bcat act 43*.
`O=C(NCCCCNC(=O)c1cccnc1)c1cccnc1` gave GAA850 FXN act -1 and esBAF inh 2.
CCN(CC)c1ccc(-c2nc3cnccc3n2C)cc1 was read as GAA850 FXN act 2, MITF act 85* and esBAF inh 40.
